In PubChem BioAssay (NCATS):
Where “and” joins values, the source holds several entries; their conditions need not be identical. Equal values may be shown once. Records with an inconclusive call do not appear. More than one record can exist for a structure, and the calls need not agree. Calls of active or inactive are those of the source. Calls follow the shape of the dose curve; as a rule, active = well fitted curve in the direction sought with a large enough effect; inconclusive = small, poorly fitted or top-dose-only effect, or another doubt; inactive = no such curve, though single readings can be large; an effect the other way counts as inactive or inconclusive.

What was measured:
[1] = Cell Viability - LYMP2-026 (AID 989);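 also: cells exposed to compound for 24 h at 37 °C; nearly all actives have a fitted effect of over 50% in size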; also: potency is read from the fitted curve at half-maximal effect
Outline: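 Concentration-dependent loss of intracellular ATP in human lymphoblastoid cells after 24 hr at 37 C, quantified by luciferase luminescence. AC50 derived from standard Hill equation.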

[2] = Cell Viability - LYMP1-002 - Assay at 24 hr (AID 993); also: potency is read from the fitted curve at half-maximal effect
Outline: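 qHTS, LYMP1-002 lymphoblastoid, 24 h cpd, 37 C, CellTiter-Glo ATP luminescence; AC50 via Hill eq.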

[3] = Cell Viability - LYMP1-002 - Assay at 40 hr (AID 994); also: nearly all actives have a fitted effect of over 60% in size; also: potency is read from the fitted curve at half-maximal effect
Outline: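 Viability in the human lymphoblastoid line was measured as intracellular ATP via CellTiter-Glo after 40 hr compound exposure. Tetraoctylammonium bromide served as positive control.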

[4] = Cell Viability - LYMP2-024 (AID 988);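 also: cells exposed to compound for 24 hr at 37 °C; nearly all actives have a fitted effect of over 60% in size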; also: potency is read from the fitted curve at half-maximal effect
Outline: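 Acute toxicity is measured as concentration-dependent loss of intracellular ATP in a human lymphoblastoid line treated 24 hours at 37 C. Luciferase luminescence quantifies ATP; AC50 values come from standard Hill-equation modelling.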

[5] = target: Alpha-galactosidase A (Homo sapiens) (UniProt P06280); assay: Counterscreen for Glucocerebrosidase Inhibitors: qHTS Assay for Human alpha-Galactosidase at pH 4.5 (AID 992)
Outline: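 Concentration-response curves (0.7 nM to 77 uM final) were modeled with the Hill equation to give AC50. Reactions: 2 nM enzyme, 80 uM fluorogenic alpha-galactoside, pH 4.5 citric acid buffer, 20 min, room temperature.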

[6] = target: Alpha-galactosidase (Coffea arabica) (UniProt Q42656); assay: Counterscreen for Glucocerebrosidase Inhibitors: qHTS Assay for Coffee Bean alpha-Galactosidase at pH 5.9 (AID 998)
Outline: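 Green coffee bean enzyme (2 nM final) was incubated with compounds (0.7 nM–77 uM) and 4-methylumbelliferyl alpha-D-galactopyranoside (80 uM) in citrate buffer pH 5.9, 20 min at room temperature. High-pH stop; fluorescence 365/440 nm; AC50 from Hill fits.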

[7] = qHTS for differential inhibitors of proliferation of Plasmodium falciparum line 7G8 (AID 1815);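 also: potency is read from the fitted curve at half-maximal effect; parasite growth measured after three days of incubation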
[8] = qHTS for differential inhibitors of proliferation of Plasmodium falciparum line GB4 (AID 1816); details: Potency: Plasmodium falciparum GB4 proliferation inhibition;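 also: potency is read from the fitted curve at half-maximal effect; parasite growth measured after 72 h incubation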
[9] = qHTS for differential inhibitors of proliferation of Plasmodium falciparum line 3D7 (AID 1876); also: potency is read from the fitted curve at half-maximal effect
[10] = qHTS for differential inhibitors of proliferation of Plasmodium falciparum line D10 (AID 1877);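 also: potency is read from the fitted curve at half-maximal effect; parasites grown with compound for 72 h before DNA staining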
[11] = qHTS for differential inhibitors of proliferation of Plasmodium falciparum line Dd2 (AID 1882); details: Potency: Plasmodium falciparum Dd2 proliferation inhibition; also: potency is read from the fitted curve at half-maximal effect; nearly all actives have a fitted effect of over 65% in size
Outline: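 SYBR Green I DNA fluorescence read-out, ex 485/em 535 nm. Signals were normalized to 0.29 uM artemisinin and DMSO wells, then corrected using vehicle-only plates flanking each stack. Parasite growth ran 72 h in erythrocytes before lysis.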

[12] = qHTS for differential inhibitors of proliferation of Plasmodium falciparum line W2 (AID 1883); details: Potency: Plasmodium falciparum W2 proliferation inhibition;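 also: potency is read from the fitted curve at half-maximal effect; parasites grown with compound for 72 h before lysis and staining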
[13] = qHTS for differential inhibitors of proliferation of Plasmodium falciparum line HB3 (AID 1886); details: Potency: Plasmodium falciparum HB3 proliferation inhibition;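 also: potency is read from the fitted curve at half-maximal effect; parasites grown with compound for 72 h before SYBR Green readout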
[14] = Counterscreen for APE1 Inhibitors: Fluorescent Dye Displacement Validation Assay (AID 1707)
Outline: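 Assay buffer: Tris-HCl pH7.5 with 50mM NaCl, 2 mM MgCl2, 0.01% Tween-20. Dye 250 nM, duplex 50 nM final. Readout: decrease in ThO endpoint fluorescence, 480 nm excitation, 540 nm emission.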

[15] = target: alpha-glucosidase (Oryza sativa, rice) (UniProt Q653V4); assay: Counterscreen for Glucocerebrosidase Inhibitors: qHTS Assay for Rice alpha-Glucosidase at pH 5.0 (AID 997)
Outline: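 Rice alpha-glucosidase (4 nM final) with 400 uM 4-methylumbelliferyl-alpha-D-glucopyranoside in citrate buffer pH 5.0, 20 min at room temperature, stopped at pH 10; fluorescence 365/440 nm, compounds 0.7 nM–77 uM, AC50 from Hill fits.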

Measured: Potency

Sequence of Alpha-galactosidase A (Homo sapiens) (P06280 whole entry, looked up): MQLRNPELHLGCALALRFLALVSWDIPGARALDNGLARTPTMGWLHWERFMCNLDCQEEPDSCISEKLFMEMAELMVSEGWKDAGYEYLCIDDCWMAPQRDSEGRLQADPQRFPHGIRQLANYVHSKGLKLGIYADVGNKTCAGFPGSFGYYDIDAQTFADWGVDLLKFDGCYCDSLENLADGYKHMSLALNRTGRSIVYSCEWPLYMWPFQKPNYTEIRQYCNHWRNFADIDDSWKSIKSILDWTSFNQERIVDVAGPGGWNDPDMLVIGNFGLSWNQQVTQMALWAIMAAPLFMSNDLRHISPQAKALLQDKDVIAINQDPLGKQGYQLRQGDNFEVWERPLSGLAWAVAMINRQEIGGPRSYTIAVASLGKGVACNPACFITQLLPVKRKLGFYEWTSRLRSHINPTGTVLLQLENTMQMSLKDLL
Sequence of Alpha-galactosidase (Coffea arabica) (Q42656 whole entry, looked up): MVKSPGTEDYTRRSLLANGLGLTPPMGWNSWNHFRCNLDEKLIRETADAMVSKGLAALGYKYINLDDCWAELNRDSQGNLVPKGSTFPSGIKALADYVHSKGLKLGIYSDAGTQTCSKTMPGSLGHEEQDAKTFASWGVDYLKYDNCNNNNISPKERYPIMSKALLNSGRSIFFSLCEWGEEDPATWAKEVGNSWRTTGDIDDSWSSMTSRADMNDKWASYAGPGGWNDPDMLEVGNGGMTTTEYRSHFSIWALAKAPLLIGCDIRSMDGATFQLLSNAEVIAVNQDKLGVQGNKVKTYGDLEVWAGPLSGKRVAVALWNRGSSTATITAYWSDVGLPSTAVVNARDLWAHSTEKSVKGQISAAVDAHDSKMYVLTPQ

ClCC1CO1 (stereo not drawn)
inactive: [1] | [2] | [3]

C[C@]12CCC(=O)C[C@@H]1CC[C@@H]1[C@@H]2CC[C@]2(C)[C@@H](O)CC[C@@H]12
inactive: [4] | [1] | [2] | [3]

ClC=C(Cl)Cl
inactive: [4] | [1] | [2] | [3]

N#CCCN
inactive: [5] | [6]

[O]=[Cd]
inactive: [4] | [1] | [2] | [3]

O=CC=O
inactive: [4] | [1] | [2] | [3]

CCOC(=O)c1ccccc1C(=O)OCC
inactive: [4] | [1] | [2] | [3]

c1ccc2c(c1)[I+]c1ccccc1-2
inactive: [5] | [6]
active: [7] 0.1 µM | [8] 0.0708 µM | [9] 0.0708 µM | [10] 0.141 µM | [11] 1 µM | [12] 0.1 µM | [13] 0.0562 µM

S=C=S
inactive: [4] | [1] | [2] | [3]

O=Cc1ccco1
inactive: [4] | [1] | [2] | [3]

C[N+]1(C)[C@@H]2CC[C@H]1CC(OC(=O)c1c[nH]c3ccccc13)C2 (stereo partly drawn)
inactive: [5] | [15] | [6]

C[C@@H]1[C@@H]2Cc3ccc(O)cc3[C@@]1(C)CCN2CC1CC1
inactive: [5] | [6]

O=[N+]([O-])c1ccc(F)c([N+](=O)[O-])c1
inactive: [1] | [2] | [3]

O=C1C2CC=CCC2C(=O)N1SC(Cl)(Cl)Cl (stereo not drawn)
active: [4] 1.58 µM and 3.16 µM | [1] 3.98 µM and 6.31 µM | [2] 7.94 µM | [3] 15.8 µM

CCCCCCCCCCCCCC(=O)O[C@@H]1[C@@H](C)[C@@]2(O)[C@@H](C=C(CO)C[C@@]3(O)C(=O)C(C)=C[C@@H]23)C2C(C)(C)[C@@]21OC(C)=O (stereo partly drawn)
active: [7] 5.62 µM | [8] 11.2 µM | [9] 10 µM | [10] 11.2 µM | [12] 7.08 µM | [13] 12.6 µM

Clc1ccc(N2C[C@H]3CC[C@@H](C2)N3)nn1
inactive: [5] | [15] | [6]

CN1CCc2cc(O)cc3c2[C@H]1Cc1ccc(O)c(O)c1-3
inactive: [5] | [6]

C[C@H]1CC[C@@H]2[C@@H](C)[C@H]3[C@H](C[C@H]4[C@@H]5CC=C6CC(O[C@@H]7O[C@H](CO)[C@H](O)[C@H](O[C@@H]8O[C@H](CO)[C@@H](O)[C@H](O)[C@H]8O)[C@H]7O[C@H]7O[C@@H](C)[C@H](O)[C@@H](O)[C@H]7O)CC[C@]6(C)[C@H]5CC[C@]34C)N2C1 (stereo partly drawn)
inactive: [1]
active: [2] 25.1 µM | [3] 39.8 µM

[O]=[Cr](=[O])([OH])[O][Cr](=[O])(=[O])[OH]
inactive and 39.8 µM (active): [3]
inactive: [2]
active: [4] 12.6 µM and 15.8 µM and 10 µM | [1] 15.8 µM and 20 µM and 12.6 µM

O=C(O)C(Cl)(Cl)Cl
inactive: [4] | [1] | [2] | [3]

O=[N+]([O-])c1ccccc1
inactive: [4] | [1] | [2] | [3]
